# According to PubChem BioAssay AID651582 (Sanford-Burnham Center for Chemical Genomics, 2012):
# The whole screen tested about 230,000 compounds, of which about 1,500 (0.65%) were called active. This is one part of a sample in which actives are shown more often than they occur.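 How the source made its calls: active means pattern-corrected inhibition of lipid staining of at least 50% with the nuclear-stain viability signal not falling by more than 50%; inactive means the rest, inconclusive results apart.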
# Assay: inhibitors of triacylglycerol accumulation, primary screen, cell-based, uHTS, fluorescence, H9c2 (AID 651582);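 on inhibition: 0% = DMSO wells and 100% = triacsin C control wells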
# Details: H9c2 cells, Nile Red lipid (TAG) fluorescence, at 12.5 µM, cells loaded with 200 µM oleic acid; DAPI nuclei signal change (viability), lower = more cytotoxic: measured here: DAPI nuclei count viability; inhibition: stronger effect = higher value
Structure (SMILES),"DAPI nuclei signal change (viability), lower = more cytotoxic",inhibition
COc1ccc(OCC(=O)NNC(=O)c2ccc(-c3ccccc3)cc2)cc1,-4.12%,-6.97% (inactive)
O=C(Nc1ccc2oc(-c3ccc4ccccc4c3)nc2c1)c1cccs1,21.1%,33% (inactive)
COc1ccc(OCCNC(=O)c2cc(C3CC3)nc3c2cnn3C(C)C)cc1,-4.88%,-39.8% (inactive)
O=C1/C(=C/c2cccs2)CCc2ccccc21,3.51%,-10.1% (inactive)
COc1ccccc1Nc1nc(N)nc(CN(C)C2CCCCC2)n1,-2.24%,-18.7% (inactive)
CCCNC(=O)c1cc(C2CCCCN2S(=O)(=O)c2cn(C)cn2)on1 (configuration not stated),4.91%,3.78% (inactive)
Cc1ccc(S(=O)(=O)N(Cc2cccc([N+](=O)[O-])c2)C(=O)N2CCN(C)CC2)cc1,-12.6%,6.71% (inactive)
CCCn1nnc2sc3c(c2c1=O)CCC(C)C3 (configuration not stated),3.37%,0.861% (inactive)
COc1cccc2sc(N(CCCN(C)C)C(=O)C(c3ccccc3)c3ccccc3)nc12,-45.3%,117% (active)
O=C1c2ccccc2C(=O)c2c1cccc2N1CCN(Cc2ccccc2)CC1,4.09%,114% (active)
C=CCn1c(SCc2c(C)noc2C)nc2sc3c(c2c1=O)CCC(C)C3 (configuration not stated),-30.5%,85.1% (active)
Cc1ccc(S(=O)(=O)N2CCN(C(=O)c3cc(S(=O)(=O)N4CCOCC4)ccc3F)CC2)cc1,-10.8%,2.68% (inactive)
CC(=O)NC(c1cccc(F)c1)c1nc(-c2cccc(F)c2)cs1 (configuration not stated),2.1%,-15.8% (inactive)
CCC(=O)N1CCN(c2ccccc2NC(=O)COc2cccc(C)c2C)CC1,-0.0457%,-24.8% (inactive)
NC(=O)c1ncn([C@@H]2O[C@H](CNCc3cnc(N4CCOCC4)s3)[C@@H](O)[C@H]2O)n1,-1.13%,2.87% (inactive)
CC(C)OC(=O)c1ccc(NCc2cc(O)ccc2O)cc1Cl,-60.3%,108% (inactive)
COc1cccc(-n2c(=S)sc3c(=O)n(-c4ccccc4OC)c(SCC4OCCO4)nc32)c1,-13.5%,20.8% (inactive)
COc1ccc2sc(-c3ccc(N(C)C)cc3)c(C#CCO)c2c1,426%,66.7% (active)
CCN(CC)CCC(c1cc(OC)c(OC)c(OC)c1)c1c(OC)cc(OC)c2c(-c3ccccc3)cc(=O)oc12 (configuration not stated),-19.6%,30.8% (inactive)
COc1cc(Cn2c3ccc(NC(=O)CC(C)c4ccccc4)cc3c(=O)n2C)ccc1F (configuration not stated),6.84%,4.12% (inactive)
O=c1cc(N2CCN(Cc3ccccc3)CC2)c(-c2ccccc2)n[nH]1,-7.21%,20.7% (inactive)
O=C(Nc1nc(-c2ccncc2)cs1)C1COc2ccccc2O1 (configuration not stated),-38.7%,50.4% (active)
N#Cc1ccc(Oc2ccc(C(F)(F)F)cc2NC(=O)c2ccc(F)cc2)cc1,4.06%,-7.23% (inactive)
O=C(NCCN1CCOCC1)c1ccc2c(c1)ncn2C1CCCC1,1.89%,-0.366% (inactive)
O=C(Nc1cccc(C(=O)O)c1)/C(=C\c1ccccc1)NC(=O)c1ccc(Br)o1,-3.36%,6.66% (inactive)
C/C(=N\Nc1ccc(Cl)nn1)c1ccccc1O,-30.3%,59.1% (active)
